Bioassay records as filed in PubChem BioAssay.
The list is not random: actives were taken first. Their share in the collection is about 0.69%.
Vif-APOBEC3F blk – blocks the Vif interaction with APOBEC3F; HeLa A3F-eYFP + Vif (tagged APOBEC3F with the HIV-1 protein that degrades it), YFP fluorescence increase; Potency, µM (series often up to 46.1 µM), for the others: at the top dose activity, negative = active; actives 0.2% (n = 390,000); note: % of control where 0% means no effect; nearly all actives have a fitted effect of over 65% in size
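HeLa cells stably expressing Vif plus C-terminally eYFP-tagged A3F were seeded, incubated overnight at 37 deg C, dosed with compound, incubated overnight again at 37 deg C. Yellow fluorescence (Ex 488/Em 500-530) reported blocked Vif-mediated A3F-eYFP degradation.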
Abeta rescue – A-beta toxicity reversal in yeast; yeast expressing A-beta42, growth rescue, OD600, 48 h; response scale: 0% DMSO, 100% iron-clioquinol control; Potency, µM (series often up to 46.1 µM), hits mostly activators; actives 0.063% (n = 410,000); AID 1347071; note: nearly all actives have a fitted effect of over 55% in size
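Yeast growth medium received pinned compounds, then yeast cells expressing toxic A-beta were added; plates incubated at 30 C for 48 hr. Growth read as absorbance at 600 nm, normalized to DMSO and equimolar FeCl3 plus clioquinol controls.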
GRP78 ERSR act – induces the endoplasmic reticulum stress response in human glioma cells. U87-MG GRP78 promoter luciferase reporter, 16 h. Potency, µM, for the others: at the highest dose activation, most hits filed as activators. actives 0.02% (n = 420,000). AID 602332; note: series mostly up to about 76 µM; % of control where 0% means no effect; nearly all actives have a fitted effect of over 35% in size
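Stably transfected U87-MG glioma cells carrying a GRP78-based luciferase sensor; 16 h compound incubation. Luminescence end-point read 10 min after Bright-Glo addition at room temperature.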
Vif-A3G inh – blocks the Vif interaction with human APOBEC3G; HeLa A3G-eYFP + Vif (tagged APOBEC3G with the HIV-1 protein that degrades it), YFP fluorescence, overnight; Potency, µM (series often up to 46.1 µM), for inactives: at the highest dose activity, negative = active, usual class: inhibitors; actives 0.076% (n = 410,000); note: % is set by controls: 0 for no effect and ±100 for the full control effect; nearly all actives have a fitted effect of over 60% in size
Target sequence (Q9HC16 whole entry, looked up): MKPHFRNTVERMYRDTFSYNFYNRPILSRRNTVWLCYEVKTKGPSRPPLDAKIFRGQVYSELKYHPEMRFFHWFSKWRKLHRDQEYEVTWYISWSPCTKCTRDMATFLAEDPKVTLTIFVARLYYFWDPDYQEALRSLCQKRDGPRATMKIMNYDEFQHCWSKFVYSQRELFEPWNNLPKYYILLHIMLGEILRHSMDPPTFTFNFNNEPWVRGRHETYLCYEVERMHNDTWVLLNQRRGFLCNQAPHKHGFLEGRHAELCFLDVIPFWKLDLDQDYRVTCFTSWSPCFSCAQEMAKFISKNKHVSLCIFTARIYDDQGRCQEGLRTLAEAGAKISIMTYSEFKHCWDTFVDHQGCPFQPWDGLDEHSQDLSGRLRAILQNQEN
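Read-out is eYFP fluorescence (Ex 488/Em 500-530) from Vif-expressing HeLa A3G-eYFP cells; more signal means A3G escaped Vif-mediated degradation. Cells plated overnight, compound pinned in, incubated overnight at 37 deg C.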
PINK1 expr mod – changes PINK1 expression; Potency, µM (top dose mostly 76.6 µM), without a hit: top-dose activation (PINK1 increase), actives largely listed as activators; AID 624263; actives 0.2% (n = 410,000); PINK1 immunofluorescence, high-content cytometry, 24 h; active = well fitted activation curve with a large enough effect; inconclusive = small, poorly fitted or top-dose-only effect; cell line not stated here; note: % of control where 0% means no effect; nearly all actives have a fitted effect of over 65% in size
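Stable cell line, 250 cells/well, 12 h attachment; compounds pinned at 5 concentrations, 24 h; CCCP control. Fixed with nuclear dye, primary antibodies 12 h at 10 degrees C, secondary plus cell stain; laser-scanning cytometer read.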
FUS yeast rescue – FUS proteinopathy suppression in yeast; S. cerevisiae FUS-expressing, growth rescue, OD600, 24 h; Potency, µM (titrated, usually from 76.6 µM), most hits filed as activators; actives 0.24% (n = 390,000);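 note: plate controls were DMSO vehicle for no effect and reference control for full effect; nearly all actives have a fitted effect of over 55% in size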
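FUS-expressing yeast, raffinose-pregrown, induced in 2% galactose minimal medium at OD 0.005; compounds in a dilution series, 24hr at 30C. Growth restoration read as absorbance at 600 nm. CP55940 positive control, DMSO negative.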
Active calls of the source: *; i = inactive; ? = inconclusive; . = not tested or not shown; [ ] = another dose, or the depositor's remark. Unless noted, calls come from the whole dose curve; as a rule, active = well fitted curve in the direction sought with a large enough effect; inconclusive = small, poorly fitted or top-dose-only effect, or another doubt; inactive = no such curve, though single readings can be large; an effect the other way counts as inactive or inconclusive. Potency is the fitted concentration of half-maximal effect.

SMILES	Vif-APOBEC3F blk	Abeta rescue	GRP78 ERSR act	Vif-A3G inh	PINK1 expr mod	FUS yeast rescue
COc1ccccc1C(=O)NNC(=S)NC(=O)c1cc(OC)c(OC)c(OC)c1	4%	6.3µM*	-3%	1%	2%	i
COc1ccc(C(C(=O)Nc2ccc(F)cc2)N2CCN(C(=O)c3ccco3)CC2)cc1 (stereo not given)	.	i	.	.	.	i
CCOc1ccccc1CN1CCCC(c2nc(C)ncc2-c2ccc(F)cc2)C1 (stereo not given)	.	.	-5%	.	0%	.
CC(C)c1c(C(=O)NCC2(N3CCOCC3)CCCC2)cnn1-c1nccc(-c2cccs2)n1	.	.	-1%	.	0%	.
C[n+]1ccc(/C=C/c2ccc(Br)cc2)cc1	0%	i	-5%	3%	?	.
COc1ccc(-n2c(SCC(=O)Nc3nccs3)nc3sc4c(c3c2=O)CCN(C)C4)cc1	-3%	i	-1%	1%	-1%	28µM*
COc1ccc(S(=O)(=O)Nc2ccc3c(c2)C(=O)N([C@H](C)CO)C[C@H](C)[C@@H](CN(C)C(=O)Nc2ccc(F)cc2)OCCCC[C@H](C)O3)cc1	-3%	i	0%	-10%	0%	25µM*
CCC1(C2CCN(Cc3c(C)[nH]c4ccccc34)CC2)NC(=O)N(Cc2ccc3c(c2)OCO3)C1=O (stereo not given)	.	.	2%	.	0%	.
Cc1[nH]c2ccccc2c1/C=C/c1ccc2ccccc2n1	.	.	-6%	11µM*	.	.
CCN(CC)S(=O)(=O)c1cc([N+](=O)[O-])ccc1N=Nc1c(O)[nH]c2ccccc12	13µM*	i	-3%	-13%	11µM*	.
CCOC(=O)c1cc(-c2ccccc2)sc1NC(=S)Nc1cc(C)ccn1	8.9µM*	i	-3%	1%	?	i
CCN(CC(=O)Nc1ccc(NC(C)=O)cc1)C(=O)/C=C/c1cn(-c2ccccc2)nc1-c1ccc(C)cc1	-4%	i	2%	8%	4%	32µM*
O=C(Cn1nc(-c2ccccc2)ccc1=O)Nc1ccc(N2CCN(C(=O)c3cccs3)CC2)cc1	6%	i	-3%	4%	1%	8.9µM*
C#CCNC(=O)C[C@@H]1C[C@@]2(C(=O)OCC)CCCC=C2N(CCCCCCCC)C1=O	.	i	.	.	3%	10µM*
COC(=O)[C@]12C[C@H](CC(=O)N3CCN(C(=O)C4CC4)CC3)C(=O)N(Cc3ccc(Cl)cc3Cl)C1=C[C@H](C1CCCC1)O[C@@H]2C	.	.	.	.	.	32µM*
O=C(NC1CCCc2ccccc21)c1cccc(S(=O)(=O)N2CCN(c3ccccc3)CC2)c1 (stereo not given)	2%	i	-5%	0%	-2%	i
Cc1ccc(NC(=S)NC(C)CCc2ccccc2)cc1C (stereo not given)	-7%	i	-5%	-2%	?	.
Cc1ccc2nc3sc(C(=O)NCCCN(C)c4ccccc4)cc3cc2c1	2%	i	-1%	2%	0%	i
O=C(Nc1ccccc1N1CCN(C(=O)c2ccccc2)CC1)c1cc(Br)ccc1Cl	-9%	i	-3%	-4%	-4%	25µM*
COCCC1CCCCN1Cc1nc(N2CCCCC2)c2cc(OC)c(OC)cc2n1 (stereo not given)	.	.	-6%	.	-1%	.
CCC(C)NC(=O)c1ccc2c(c1)N(Cc1cccc(Cl)c1)C(=O)c1ccccc1S2=O (stereo not given)	-5%	i	-4%	-7%	3%	?
Nc1c(C(=O)Nc2nc3ccccc3s2)sc2nc(-c3cccs3)ccc12	7.9µM*	i	-11%	11µM*	-5%	?
COC(=O)[C@]12C[C@H](CC(=O)N3CCCC3)C(=O)N(Cc3ccc4c(c3)OCO4)C1=C[C@H](C(C)C)O[C@@H]2C1CC1	.	.	.	.	.	i
COc1ccc(OC)c(NC(=O)Nc2c(O)ccc3ccccc23)c1	1%	i	-3%	-24%	0%	i
COc1cc(=O)n2c(c1C(=O)NC(C)c1ccco1)CCN(Cc1cc(C)ccc1C)CC2 (stereo not given)	.	.	-3%	.	-1%	.
SMILES	Vif-APOBEC3F blk	Abeta rescue	GRP78 ERSR act	Vif-A3G inh	PINK1 expr mod	FUS yeast rescue
O=C(COC(=O)Cc1c[nH]c2ccccc12)Nc1cc(S(=O)(=O)N2CCOCC2)ccc1Cl	-1%	i	-1%	1%	2%	35µM*
CC(=O)Nc1cc(-c2ccccc2N(C)C)cn2c(-c3cccc(C(F)(F)F)c3)cnc12	.	i	?	-11%	0%	32µM*
CCOC(=O)c1c(C)c(C(=O)NCCOC)c(C)n1CC	-2%	i	-6%	0%	-2%[38.3 µM]	i
O=c1c(O)c(-c2cccs2)oc2ccccc12	2.8µM*	i	7%	?	-5%[38.3 µM]	i
N#CC1=C(N)Oc2cc(N)ccc2C1c1ccc(F)cc1F (stereo not given)	22µM*	i	-5%	13µM*	10%	i
Cc1cc(/C([O-])=C(/C(=S)Nc2ccccc2)[n+]2ccccc2)c(C)n1-c1ccccc1	-1%	i	-9%	1%	0%	16µM*
CCN1CCCC1CNC(=O)c1cnn(-c2nccc(-c3cccs3)n2)c1C(C)C (stereo not given)	.	.	-4%	.	-1%	.
CC(=O)N(Cc1ccc2c(c1)OCO2)Cc1cc2ccc(C)cc2nc1-c1cccc(C)c1	.	.	-6%	.	0%	.
CC(C)(C)n1ncc2c(=O)n(Cc3cccc(Oc4ccccc4)c3)cnc21	.	.	-1%	3%	.	.
CCOC(=O)c1cc(-c2ccccc2)n(CCC(=O)Nc2ccc(C(F)(F)F)cc2)c1C	-18%	i	?	2%	40µM*	i
COCC1CCN(Cc2c(C(=O)N3CCc4ccccc4C3)nc3ccc(Cl)cn23)C1 (stereo not given)	-22%	i	3%	-4%	2%	7.1µM*
CCCCOc1nc2ccccc2nc1NS(=O)(=O)c1ccc(F)cc1	10µM*	i	3%	-25%	0%	i
COC(=O)C1CCN(Cc2ccc3c(c2)CN(C(=O)c2cc(-c4ccc(C)o4)[nH]n2)CCO3)CC1	.	.	-4%	.	1%	.
CCC(C)Sc1ccc(-c2nc3ccc(C)cn3c2NCc2ccccc2)cc1OC (stereo not given)	-3%	i	-5%	-1%	16µM*	?
Cc1cc(C)c(C(=O)Nc2ccc(Br)c(C(F)(F)F)c2)c(C)c1	1%	i	-2%	3%	13µM*	.
CC(C)(C)n1nc2c(c1NC(=O)c1ccc(S(=O)(=O)N3CCCC3)cc1)CSC2	0%	i	0%	-1%	-3%	16µM*
CCOC(=O)/C=C(\C)Sc1cc(O)c2ccccc2c1O	22µM*	i	-13%	?	8%	i
N=c1n(CC(=O)c2ccc([N+](=O)[O-])cc2)c2ccccc2n1Cc1ccccc1	13µM*	i	-3%	?	?	.
CC(C)Cc1nc2cc(NS(=O)(=O)N(C)C)cc(C(=O)N3CCc4sccc4C3)c2n1C	.	.	8%	.	0%	.
CSc1nnc(CCNC(=O)c2ccccc2C(F)(F)F)n1-c1ccc(F)cc1	.	.	-3%	.	0%	.
N#Cc1c(-c2ccncc2)cc(-c2ccc(F)cc2)nc1N	12%	5.6µM*	-4%	0%	-3%	i
